Test results as given in PubChem BioAssay (EPA / NIEHS).
Inconclusive results are not listed. Activity calls are given as the source filed them. The calls were made as follows, unless noted: active = hit-call score of the fitted dose curve at least 0.9, where 1 is the maximum; inconclusive = response in the unintended direction; inactive = score below 0.9.

Columns and labels:
[1] = read-out: ABC Transporter (ABCB1), ABCB1 (gene 5243); experiment: CLD_ABCB1_6hr: CellzDirect (CLD) Gene Expression Assay for ABC Transporter (ABCB1) at 6 hours (AID 2283659);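 also: hits raise ABCB1 transcript above the DMSO vehicle baseline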
Summary of the method: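 ABCB1 transcript measured by quantitative nuclease protection assay, chemiluminescent read-out, 6 h after dosing human hepatocyte cultures (0.2% DMSO vehicle, daily redosing). Activity fitted as increase over DMSO baseline; cytotoxicity flagged by phase-contrast morphology.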

[2] = read-out: alkyl and aryl transferase (GSTA2), GSTA2 (gene 2939); experiment: CLD_GSTA2_6hr: CellzDirect (CLD) Gene Expression Assay for alkyl and aryl transferase (GSTA2) at 6 hours (AID 2283666)
Summary of the method: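 GSTA2 transcript induction at 6 h, quantified by nuclease protection (qNPA) with chemiluminescent detection, in human liver primary hepatocytes exposed to several compound concentrations with 0.2% DMSO as baseline; phase-contrast morphology annotated apparent cytotoxicity.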

[3] = Tanguay_ZF_120hpf_TR_legacy: (Legacy) Oregon State University Tanguay Lab 120 Hour Post-fertilization zebrafish Assay for Touch Response (AID 2283667)
Summary of the method: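 Readout is presence or absence of touch response in 120 hpf zebrafish larvae, assessed by brightfield observation after continuous static exposure at 28C. Final vehicle was 0.64% (vol/vol) DMSO.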

[4] = read-out: organic anion transporter (SLCO1B1), SLCO1B1 (gene 10599); experiment: CLD_SLCO1B1_6hr: CellzDirect (CLD) Gene Expression Assay for organic anion transporter (SLCO1B1) at 6 hours (AID 2283668);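 also: active means mRNA induction above DMSO baseline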
Summary of the method: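 SLCO1B1 mRNA induction measured 6 h after dosing by quantitative nuclease protection with chemiluminescent read-out, in human primary hepatocyte cultures given chemicals at several concentrations (vehicle 0.2% DMSO). Increase over DMSO baseline fitted; morphology-based cytotoxicity annotated yes/no.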

[5] = read-out: sulfotransferase (SULT2A), SULT2A1 (gene 6822); experiment: CLD_SULT2A_6hr: CellzDirect (CLD) Gene Expression Assay for sulfotransferase (SULT2A) at 6 hours (AID 2283669);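 also: hits raise transcript level above the DMSO vehicle baseline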
Summary of the method: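 Measured 6 h after dosing, SULT2A1 mRNA in human hepatocyte lysates was quantified by S1 nuclease protection with chemiluminescent detection. Increases fitted against 0.2% DMSO vehicle baseline; phase-contrast cytotoxicity recorded yes/no.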

[6] = read-out: glucuronosyltransferase (UGT1A1), UGT1A1 (gene 54658); experiment: CLD_UGT1A1_6hr: CellzDirect (CLD) Gene Expression Assay for glucuronosyltransferase (UGT1A1) at 6 hours (AID 2283672)
Summary of the method: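 UGT1A1 mRNA induction, read by quantitative nuclease protection assay, 6 h after dosing primary human hepatocytes (two donors, 0.2% DMSO vehicle). Gain of signal fitted relative to vehicle.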

[7] = CLD_ACTIN_6hr: CellzDirect (CLD) Gene Expression Assay for Baseline Control (Actin) at 6 hours (AID 2283676);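 also: active means increased actin mRNA relative to DMSO vehicle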
Summary of the method: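 Baseline actin transcript level measured by qNPA (S1 nuclease protection, chemiluminescence) in human hepatocyte cultures 6 h after chemical exposure; 0.2% DMSO vehicle as reference, cytotoxicity noted from morphology.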

[8] = read-out: Cytochrome P450 2B6 (Homo sapiens) (UniProt P20813); experiment: CLD_CYP2B6_6hr: CellzDirect (CLD) Gene Expression Assay for xenobiotic metabolism (CYP2B6) at 6 hours (AID 2283677);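 also: actives raise CYP2B6 transcript above DMSO baseline so AC50 marks an inducer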
Summary of the method: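 CYP2B6 transcript levels, read by chemiluminescent qNPA, were fitted for increase versus DMSO baseline; cultured human liver hepatocytes from two donor preparations were harvested 6 h after exposure to test chemicals at multiple concentrations.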

[9] = CCTE_Padilla_ZF_144hpf_TERATOSCORE: (Legacy) CCTE's 144 Hour Post-fertilization zebrafish Assay Teratoscore, Padilla Lab (AID 2283679; active = hit-call score of the fitted dose curve at least 0.9, where 1 is the maximum; inactive = score below 0.9;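 as to AC50: zebrafish embryos with chorions exposed by immersion from 6-8 hpf to 5 dpf with daily renewal; teratogenicity score from eye scoring of death hatching and malformations at 144 hpf; higher score means more developmental defects relative to DMSO baseline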)
Summary of the method: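 Larvae scored by eye at 144 hpf for death, hatching and malformations after a day in clean Hanks'. Before that, daily-renewed exposure at 80 uM (0.4% DMSO, 26C) from roughly 6-8 hpf through 5 dpf, 4 embryos per chemical.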

[10] = Tanguay_ZF_120hpf_NC_legacy: (Legacy) Oregon State University Tanguay Lab 120 Hour Post-fertilization zebrafish Assay for Notochord and Tail Malformation (AID 2283656)
Summary of the method: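 Binary scoring of notochord distortion by brightfield microscopy; embryos dying were not scored. Wild-type Tropical 5D embryos, chorion removed, exposed singly and statically from 6 to 120 hpf, 28C, sealed, 0.64% DMSO.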

[11] = test system: Thyroperoxidase (TPO), gene 54314; experiment: CCTE_Simmons_AUR_rTPO: CCTE's Amplex UltraRed Assay for Thyroperoxidase (TPO) Inhibition, Simmons Lab (AID 2283662)
Summary of the method: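 Endpoint is decreased Amplex UltraRed fluorescence after a 30-min, 37C reaction of rat thyroid microsomes with 300 uM H2O2. Eight test concentrations (5 nM–87.5 uM final) in 0.5% DMSO, three biological replicates each.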

[12] = CCTE_Simmons_CellTiterGLO_HEK293T: Viability Assessment in CCTE's Assays for Thyroperoxidase (TPO) Inhibition, Simmons Lab (AID 2283665);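 as to AC50: cells exposed to compound for 24 h before readout; actives reduce ATP signal below DMSO vehicle meaning cytotoxicity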
Summary of the method: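 Cells were seeded overnight, then exposed to an eight-point series up to 87.5 uM final for 24 hours. CellTiter-Glo reagent was added and luminescence read after 20 min, giving ATP-based viability versus DMSO.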

[13] = CLD_ACTIN_24hr: CellzDirect (CLD) Gene Expression Assay for Baseline Control (Actin) at 24 hours (AID 2283670)
Summary of the method: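 This 24 h qNPA (S1 nuclease protection, chemiluminescence) actin transcript readout in cultured human liver primary cells serves as baseline control. Signal is fitted upward relative to 0.2% DMSO; chemicals tested at multiple concentrations across two donor preparations.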

[14] = read-out: Cytochrome P450 2C19 (Homo sapiens) (UniProt P33261); experiment: CLD_CYP2C19_6hr: CellzDirect (CLD) Gene Expression Assay for xenobiotic metabolism (CYP2C19) at 6 hours (AID 2283678)
Summary of the method: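 CYP2C19 transcript induction was quantified by quantitative nuclease protection assay with chemiluminescent read-out, 6 h after dosing. Cells were primary human hepatocytes from two donor preparations, given fresh dosing solutions daily in 0.2% DMSO vehicle. Activity was relative to DMSO.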

[15] = Tanguay_ZF_120hpf_TRUN_legacy: (Legacy) Oregon State University Tanguay Lab 120 Hour Post-fertilization zebrafish Assay for Truncated Body (AID 2283655)
Summary of the method: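 Single dechorionated zebrafish embryos received test chemical from 6 hpf in 0.64% DMSO, kept at 28C. At 120 hpf, brightfield inspection noted any truncated body.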

[16] = read-out: xenobiotic metabolism (CYP1A2), CYP1A2 (gene 1544); experiment: CLD_CYP1A2_6hr: CellzDirect (CLD) Gene Expression Assay for xenobiotic metabolism (CYP1A2) at 6 hours (AID 2283663)
Summary of the method: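 mRNA levels quantified by quantitative nuclease protection assay with chemiluminescence, 6 h after dosing human primary hepatocyte cultures (two donors) across several concentrations, vehicle 0.2% DMSO. Induction fitted upward versus DMSO; phase-contrast cytotoxicity annotated.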

[17] = read-out: xenobiotic metabolism (CYP1A1), CYP1A1 (gene 1543); experiment: CLD_CYP1A1_6hr: CellzDirect (CLD) Gene Expression Assay for xenobiotic metabolism (CYP1A1) at 6 hours (AID 2283661);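 also: potency for transcript induction above DMSO vehicle baseline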
Summary of the method: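 Read-out 6 h post-dose: qNPA chemiluminescent quantitation of transcript induction against 0.2% DMSO. Cells were cultured primary human hepatocytes from two separate donor preparations; phase-contrast morphology annotated apparent cytotoxicity.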

Measured: AC50

Chain of Cytochrome P450 2C19 (Homo sapiens) (P33261 whole entry, looked up): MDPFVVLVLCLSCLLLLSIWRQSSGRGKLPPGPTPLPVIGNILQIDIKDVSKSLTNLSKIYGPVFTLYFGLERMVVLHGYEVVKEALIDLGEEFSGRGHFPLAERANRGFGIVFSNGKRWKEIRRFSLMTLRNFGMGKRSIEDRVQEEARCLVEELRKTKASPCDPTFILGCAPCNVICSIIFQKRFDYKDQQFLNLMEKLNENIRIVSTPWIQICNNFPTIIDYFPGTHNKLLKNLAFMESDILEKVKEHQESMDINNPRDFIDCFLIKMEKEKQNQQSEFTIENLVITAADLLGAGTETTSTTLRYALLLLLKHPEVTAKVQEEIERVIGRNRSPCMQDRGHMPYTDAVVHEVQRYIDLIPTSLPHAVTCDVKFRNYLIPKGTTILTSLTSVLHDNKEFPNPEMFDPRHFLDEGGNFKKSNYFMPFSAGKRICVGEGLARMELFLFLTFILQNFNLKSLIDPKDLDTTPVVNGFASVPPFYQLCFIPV

CCCN(CCC)c1c([N+](=O)[O-])cc(C(F)(F)F)c(N)c1[N+](=O)[O-]
inactive: [1] | [2] | [3] | [4] | [5] | [6] | [7] | [9]
active: [8] 0.752 µM

CCCOC(=O)c1ccc(C(=O)OCCC)nc1
active: [9] 1.7 µM
not listed: [2] | [6] | [8] | [15] | [16] | [17]
inactive: all other assays above

CC(=O)[C@H]1CC[C@H]2[C@@H]3CCC4=CC(=O)CC[C@]4(C)[C@H]3CC[C@]12C
inactive: [15] | [3]
active: [9] 8.03 µM

CCCCOC(=O)C(C)Oc1ccc(Oc2ccc(C(F)(F)F)cn2)cc1 (stereo not drawn)
inactive: [10] | [2] | [3] | [4] | [5] | [13] | [6] | [8]
active: [9] 16.1 µM

C[C@]12CC[C@@H]3c4ccc(O)cc4C[C@@H](CCCCCCCCCS(=O)CCCC(F)(F)C(F)(F)F)[C@H]3[C@@H]1CC[C@@H]2O (stereo partly drawn)
inactive: [15] | [3] | [9]

CCOC(=O)c1ccc(O)cc1
inactive: [15] | [10] | [3]
active: [9] 62.6 µM

CCCOC(=O)NCCCN(C)C
inactive: [10] | [1] | [2] | [3] | [5] | [7] | [14] | [9]

O=C(c1ccccc1)C1CCCCC1
inactive: [15] | [10] | [3] | [9]

COc1nc(C)nc(NC(=O)NS(=O)(=O)c2ccccc2OCCCl)n1
not listed: [3] | [10] | [11] | [12] | [15] | [16] | [17]
inactive: all other assays above

COC(=O)c1ccccc1S(=O)(=O)NC(=O)Nc1nc(OC(F)F)cc(OC(F)F)n1
active: [9] 3.02 µM
inactive: [16] | [2] | [4] | [13] | [6] | [7] | [8] | [14]

CCOC(=O)C(C)Oc1ccc(Oc2cnc3cc(Cl)ccc3n2)cc1 (stereo not drawn)
active: [9] 1.7 µM
inactive: [15] | [10] | [2] | [3] | [6] | [7] | [8]

CCOC(=O)NCCOc1ccc(Oc2ccccc2)cc1
active: [8] 3.97 µM | [9] 15.4 µM
not listed: [2] | [11] | [12] | [15] | [16] | [17]
inactive: all other assays above

C[C@]12C[C@H](O)[C@H]3[C@@H](CCC4=CC(=O)CC[C@@]43C)[C@@H]1CC[C@@H]2C(=O)CO
inactive: [15] | [10] | [3] | [9]

CCN(Cc1c(F)cccc1Cl)c1c([N+](=O)[O-])cc(C(F)(F)F)cc1[N+](=O)[O-]
active: [8] 0.419 µM | [9] 0.00783 µM
inactive: [15] | [10] | [2] | [3] | [5] | [6]

OB(O)O
inactive: [15] | [10] | [3] | [4] | [6] | [14] | [9]

c1ccc(Nc2ccccc2)cc1
inactive: [10] | [2] | [3] | [4] | [13] | [6] | [14]
active: [17] 3.97 µM | [12] 89.8 µM | [8] 9.66 µM | [9] 64 µM

CCOC(=O)[C@H](C)Oc1ccc(Oc2nc3ccc(Cl)cc3o2)cc1
inactive: [1] | [4] | [5] | [6] | [7]

CCC(O)=C1C(=O)CC(C(=O)O)CC1=O (stereo not drawn)
inactive: [1] | [2] | [4] | [6] | [9]

CCCCOC(=O)[C@@H](C)Oc1ccc(Oc2ccc(C(F)(F)F)cn2)cc1
inactive: [15] | [1] | [5] | [13] | [6] | [7] | [8] | [14]
active: [9] 5.45 µM
